Screening data: PubChem, The Scripps Research Institute Molecular Screening Center
Compounds with a hit are over-represented: about 2.3% of the library has one in this group of screens.
CHO-K1 Ca antag: M1 antagonist counterscreen hit in parental CHO-K1 cells; ATP-induced calcium, Fluo-8 fluorescence; inhibition, % at 3 µM; actives 0.6% (n = 360,000); AID 602250;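 active = inhibition above a per-plate cutoff, the plate's mean sample inhibition plus 3 SD, cut at about 24% in these data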;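 note: 0% = DMSO plus EC80 ATP and 100% = DMSO alone without ATP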
CHO-K1 Ca PAM: nonselective calcium activators in parental CHO-K1 cells, primary screen, counter-screen for M1 PAM project, cell-based, Fluo-8 calcium fluorescence, full deck, 1536-well. ATP EC20; 0% at ATP EC20, 100% at ATP max. activation, % at 3 µM. actives 0.02% (n = 360,000);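 active = activation above the run cutoff, the mean activation of all test compounds plus 3 SD, cut at about 40% in these data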;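 note: peak over basal fluorescence ratio in a 140 s read after ATP addition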
M1 ag: human M1 muscarinic receptor agonists, primary screen, Fluo-8 calcium fluorescence, CHO-K1 cells, HTS. Muscarinic acetylcholine receptor M1 (Homo sapiens), P11229. actives 0.33% (n = 360,000). CHO-K1 hM1, agonist mode; 0% DMSO, 100% acetylcholine EC100. activation, % at 3 µM;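 active = activation above the run's mean compound activation plus 3 SD, cut at about 16% in these data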;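 note: peak over basal fluorescence ratio within a 140 s kinetic read after compound addition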
Target sequence (P11229 whole entry, looked up): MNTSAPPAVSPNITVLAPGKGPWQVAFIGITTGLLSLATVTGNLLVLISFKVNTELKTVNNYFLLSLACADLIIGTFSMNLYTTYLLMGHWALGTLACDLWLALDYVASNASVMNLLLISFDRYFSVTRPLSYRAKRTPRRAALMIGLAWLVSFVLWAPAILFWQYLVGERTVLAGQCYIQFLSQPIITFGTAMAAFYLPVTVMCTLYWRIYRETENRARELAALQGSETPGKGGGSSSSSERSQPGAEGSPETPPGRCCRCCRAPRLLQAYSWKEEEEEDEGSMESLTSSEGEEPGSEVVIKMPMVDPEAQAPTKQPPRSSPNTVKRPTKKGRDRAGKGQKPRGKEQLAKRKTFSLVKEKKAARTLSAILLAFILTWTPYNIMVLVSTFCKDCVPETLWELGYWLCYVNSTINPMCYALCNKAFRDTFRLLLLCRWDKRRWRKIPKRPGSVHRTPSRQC
CHRM1 antagonist: human M1 muscarinic receptor antagonists, primary screen, CHO-K1 cells, Fluo-8 calcium fluorescence, 1536-well; Muscarinic acetylcholine receptor M1 (Homo sapiens), P11229; CHO-K1 hM1, ACh EC80 antagonist; inhibition, % at 3 µM; actives 1.3% (n = 360,000);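 active = percent inhibition above its own plate's cutoff, namely the mean of that plate's compound wells plus 3 SD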;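 note: peak over basal fluorescence ratio during 140 s after agonist addition; 0% = ACh EC80 plus DMSO and 100% = DMSO alone without agonist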
M1 PAM: human M1 muscarinic receptor positive allosteric modulators, primary screen, CHO-K1 cells, Fluo-8 calcium fluorescence, 1536-well; CHO-K1 hM1, ACh EC20; 0% = ACh EC20, 100% = maximal ACh; activation, % at 3 µM; actives 0.088% (n = 360,000); in the data active = activation above about 19%, passing the limit was not always enough
M1 ag parental: counter-screen for M1 agonists: effect in parental CHO-K1 cells | Fluo-8 calcium fluorescence; scaled to maximal ATP response, vehicle zero | activation, % at 3 µM | actives 0.48% (n = 360,000); in the data active = activation above about 15%;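 note: untransfected CHO-K1 host cells lacking M1 receptor as counterscreen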
* = called active by the depositor; x = no result given.

SMILES	CHO-K1 Ca antag	CHO-K1 Ca PAM	M1 ag	CHRM1 antagonist	M1 PAM	M1 ag parental
C=CCN(CC=C)C(=O)C1c2ccccc2Oc2ccccc21	-14	19	-7	13	-10	0
Nc1nc(-c2cc3ccccc3o2)cs1	-10	-7	5	-12	17	3
COc1cc2c(cc1OC)CN(C(=S)Nc1ccccc1Cl)CC2	9	-3	2	3	0	17*
CCN(CC)S(=O)(=O)c1ccc(NC(=O)Nc2cccc(C(F)(F)F)c2)cc1	28*	0	2	30*	-11	11
O=[N+]([O-])c1ccc(NC(=S)NCCc2ccc(Cl)cc2)cc1	14	12	1	35*	-11	8
Cc1ccc(-n2cc(-c3ccccc3)c3c(N4CCN(C)CC4)ncnc32)cc1	-1	5	-3	-10	11	4
O=C(CCN1CCOCC1)Nc1ccc(Cl)cc1	-1	6	-2	-3	2	1
Cc1cc(C)c(S(=O)(=O)N2CCCCC2)c(C)c1N(C)S(=O)(=O)c1ccc(Cl)cc1	-11	29	-7	-8	1	3
O=C(NCCN1CCOCC1)C1CCC(=O)N1Cc1ccccc1Cl (stereo not given)	-7	19	-5	-13	7	0
CC(C)NC(=O)c1ccc(CN2CCC(Cc3ccccc3)CC2)cc1	-3	1	-8	84*	-27	1
Cc1cccc(CSc2cccc3cccnc23)c1	13	9	-3	15	0	1
Cc1cc(C)cc(OCC(=O)OCC(=O)Nc2cc(S(=O)(=O)N3CCOCC3)ccc2Cl)c1	-12	18	0	1	13	0
COc1ccc(C(CNC(=O)c2cccc(S(=O)(=O)N3CCCC3)c2)N2CCCC2)cc1 (stereo not given)	-10	2	-7	7	-7	0
COc1cc2c(-c3ccc4cc[nH]c4c3)c(-c3ccsc3)oc(=O)c2cc1OC	-8	2	-12	37*	-25	0
O=C(NCC(c1ccco1)N1CCCC1)c1cccc(NS(=O)(=O)c2ccccc2)c1 (stereo not given)	-2	9	-8	90*	-27	3
Clc1ccc(CN2CCC(Cc3ccccc3)CC2)cc1	4	-6	-15	45*	-28	0
CCc1nnc(N/N=C/c2cc(Br)c(O)cc2O)n1N	7	-1	-1	-18	16	1
COc1ccc(C2(C)NC(=O)N(CC(=O)c3cc(C)n(C4CC4)c3C)C2=O)cc1 (stereo not given)	4	4	40*	0	5	30*
CCCC[n+]1ccn(C2=C([O-])c3ccccc3C(=O)/C2=N\S(=O)(=O)c2ccccc2)c1	-4	14	-2	-4	-1	0
O=C(NCc1ccc(F)cc1)Nc1cccc(Cl)c1	31*	-15	-4	13	-16	5
Cc1cccc(OCC(=O)Nc2ccc(N3CCN(C(=O)c4ccco4)CC3)cc2)c1	29*	-17	4	14	-18	16*
O=C(CN1C(=O)c2ccccc2S1(=O)=O)N1CCc2ccccc2C1	25*	-9	-2	1	-10	0
CC(C)c1c(O)ccc2c1CC[C@H]1C(C)(C)CCC[C@]21C	26*	-11	-2	-21	-2	-1
CCCCn1c(/N=C/c2ccc(N(C)C)cc2)nc2ccccc21	15	-2	2	-23	21*	0
O=C(NNc1cc(N2CCOCC2)nc(N2CCOCC2)n1)C12CC3CC(CC(C3)C1)C2	-13	25	-6	-3	9	0
SMILES	CHO-K1 Ca antag	CHO-K1 Ca PAM	M1 ag	CHRM1 antagonist	M1 PAM	M1 ag parental
Cc1cn([C@H]2C[C@H](O)[C@@H](CCC(=O)NCCc3ccc4ccccc4c3)O2)c(=O)[nH]c1=O	-13	6	-3	-21	2	0
CCOC(=O)c1cncc(C#CCO)c1	-2	-2	-2	5	4	0
CC(=O)c1ccc(S(=O)(=O)N2CCN(c3nc(-c4cccnc4)nc4ccccc34)CC2)cc1	-8	-3	-6	76*	-30	4
CC1CCCCN1CCCNC(=O)C1CCN(c2nc3ccccc3o2)CC1 (stereo not given)	-4	15	-10	78*	-28	0
CCc1ccc2oc(C(=O)Nc3nonc3CC)c(C)c2c1	-9	0	-4	-12	-1	0
CC1CCC(C(C)C)C(OCC(O)CN2CCCC(C)C2)C1 (stereo not given)	-8	-9	-8	15	-13	1
O=C(c1ccc(=O)n(Cc2ccccc2)n1)N1CCN(C/C=C/c2ccccc2)CC1	-3	4	0	41*	-19	4
COc1cccc(CC(NC(C)=O)C(=O)NC2CCN(C(=O)c3ccc(Cl)cc3)CC2)c1OC (stereo not given)	3	27	1	-22	30*	1
CS(=O)(=O)NCCOc1ccc(S(=O)(=O)NCCOc2ccccc2)cc1	32*	-19	-6	5	-10	0
CCN(CC)C(=O)c1csc([C@@H]2O[C@H](CO)[C@H](O)[C@H](O)[C@H]2O)n1	-7	4	-3	-10	4	1
O=C1CC(N2CCN(C/C=C/c3ccccc3)CC2)C(=O)N1CCc1ccccc1 (stereo not given)	-2	0	-3	9	-25	16*
CCN1C(=O)/C(=C\N2CCCCCC2)SC1=S	10	-9	-4	99*	-23	1
COc1ccc(Cl)cc1NC(=O)Cn1c(NCCO)nc2ccccc21	-11	2	-7	2	4	0
CN1C[C@@H]2C(c3ccc(C(F)(F)F)cc3)C3(c4cccnc4)CC2(C3)[C@H]1c1ccccc1 (stereo not given in full)	-12	22	-10	32*	-32	0
CCN1CCN(CCNC(=O)c2ccc(/C=C3/Sc4ccccc4N(Cc4ccccc4C)C3=O)cc2)CC1	-5	32	4	21	-16	13
Cc1cc(OCC(=O)Nc2ccc(CN3CCCCC3)cc2)ccc1Cl	0	11	-4	50*	-31	13
Cc1ccc(OCC(=O)OCC(=O)Nc2sccc2C(N)=O)cc1C	33*	-8	-2	22	-13	13
FC(F)(F)c1cccc(CNC(=S)Nc2ccccc2)c1	27*	-8	0	-3	-2	3
